Measurements: PubChem BioAssay AID602314 (ICCB-Longwood Screening Facility, Harvard Medical School, 2012)
Hit rate of the full screen: of about 84,000 compounds, about 110 (0.13%) were called active. The sample holds actives, similar compounds and a random draw of the others, so the mix is not that of the screen. Unmarked numbers belong to inactive results. No stated cut-off is given here; in the data, active means inhibition above about 30% (passing the limit was not always enough); inactive means the rest.

Each compound was assayed on MgrA (MarR family transcriptional regulator), Staphylococcus aureus Newman (assay: S. aureus MgrA activity modulators, primary screen, biochemical, S. aureus Newman, fluorescence polarization (AID 602314;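 further: 0% = protein plus DNA without compound and 100% = DNA alone without protein; higher means less MgrA bound to DNA so lower polarization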)). Settings: MgrA-DNA binding, active compounds read high, concentration not given here.
Compound `CCOC(=O)C1CCCN(c2c3c(nc4cc(-c5ccc(C)cc5)nn24)CCC3)C1` (stereo unspecified) has an inhibition of -2.15%. For `O=S(=O)(c1ccc(Br)s1)N1CCCC1`, the inhibition was 2.65%. In the case of `Cc1cccc(CN2C(=O)CSc3nc(C)cc(C)c32)c1`, the inhibition is reported as -0.45%. Compound `CCOC(=O)C1=C(C)N(C)C(C)=C(C(=O)OCC)C1c1ccccc1F` has an inhibition of -0.1%. Work on `CC(=O)Nc1ccc(-c2nnc(-c3ccco3)o2)cc1` yielded an inhibition of -3.3%. `CC[n+]1c(C)n(-c2ccccc2)c2ccc(N)cc21` showed an inhibition of 1.45%. `CN1C(=O)C2N=NN(c3ccccc3)C2C1=O` (stereo unspecified) showed an inhibition of 1.8%. `COc1cccc(CC(=O)Nc2ccc(-c3csc(C)n3)cc2)c1` was tested, and the inhibition was -0.65%. `O=C(N/N=C/C1CC=CCC1)c1ccccc1` (stereo unspecified) showed an inhibition of 2.3%. `CCOC(=O)c1ccc(NC(=O)CC2C(=O)N(c3ccc(F)cc3)C(=O)N2Cc2cccs2)cc1` (stereo unspecified) gave an inhibition of -1.9%. In the case of `Cc1ccc(NC2SC(=O)NC2=O)cc1` (stereo unspecified), the inhibition is reported as 1.7%. For `O=C(COc1ccc(C2Nc3cccc4cccc(c34)N2)cc1)Nc1ccccc1`, the inhibition was 1.95%. With `COc1ccc(Nc2nc(Cl)nc(NCCN3CCOCC3)n2)c(OC)c1` the inhibition was 0.3%. For `O=c1oc(Nc2ccc(C(F)(F)F)cc2)nc2ccccc12`, the inhibition was 0.2%. Work on `Cc1cccc(NC(=O)c2cn(-c3ccccc3)nc2-c2cccnc2)c1` yielded an inhibition of -3%. With `CCN(CC)C(=O)CSc1nc2ccccc2cc1C` the inhibition was 0.6%. In the case of `CC(C)(C)c1ccc(NC(=O)COC(=O)c2ccc(F)cc2F)cc1`, the inhibition is reported as 4.8%. For `Cc1ccc(C(=O)OCC2OC(C#N)CC2OC(=O)c2ccc(C)cc2)cc1` (stereo unspecified), the inhibition was -3.65%. For `FC(F)(F)c1cccc(CSc2ncn[nH]2)c1`, the inhibition was -0.7%. In the case of `N=C1/C(=C/c2ccc(SCc3ccccc3)o2)C(=O)N=C2SC=CN12`, the inhibition is reported as 1.55%. Work on `COc1cc(C=Nc2ccc3[nH]c(=O)[nH]c3c2)ccc1OC(C)=O` yielded an inhibition of 0.05%. For `COc1ccc(NC(=O)Nc2ccc(N3CCOCC3)cc2)cc1`, the inhibition was -0.2%. For `S=C(Nc1ccc2[nH]ccc2c1)NC1CC2C=CC1C2` (stereo unspecified), the inhibition was -0.05%. `O=C(Nc1cccc2ccccc12)NC1CC1` was tested, and the inhibition was 1.3%. For `CS(=O)(=O)c1nc2ccccc2[nH]1`, the inhibition was -4.3%. Compound `CCOc1ccc(CC(C(=O)O)C(=O)O)cc1` has an inhibition of 0.1%. `CC(=O)Oc1ccc(OC(C)=O)c2c1C1C=CC2CC1` gave an inhibition of -2.5%. With `CSc1nsc(SCC(=O)OC2CC(C)CCC2C(C)C)n1` (stereo unspecified) the inhibition was 0.7%. With `Cc1ccc(-c2noc(CN(C)C(=O)Nc3ccc(Cl)cc3)n2)cc1` the inhibition was 0.05%. `COc1ccc(CC(NC(C)=O)C(=O)O)c(Cl)c1OC` (stereo unspecified) showed an inhibition of -0.7%. `COc1ccccc1N1C(=O)C(=Cc2ccco2)C(=O)N(c2ccccc2OC)C1=O` gave an inhibition of 2.2%. Compound `N#CCCN(C1CCCCC1)S(=O)(=O)c1ccc(Br)cc1` has an inhibition of -0.95%. Compound `CCCCn1c(SCC(=O)N(C(C)C)C(C)C)nc2c1c(=O)n(C)c(=O)n2C` has an inhibition of 0.4%. `CC1=C(C(=O)OCC2CCCCC2)C(c2ccccc2OCc2ccccc2)NC(=O)N1` (stereo unspecified) showed an inhibition of -1.8%. For `Cc1nnc(SCc2ccc(C#N)cc2)s1`, the inhibition was 0.7%. For `N#C/C(=C\C=C\c1ccccc1)c1nc2ccccc2[nH]1`, the inhibition was 9.2%. `COc1ccccc1N1C(=O)NC(=O)/C(=C/c2cn(C(C)=O)c3ccccc23)C1=O` showed an inhibition of 10.3%. Work on `CCOC(=O)c1sc(NC(=O)c2sc3ccccc3c2Cl)nc1-c1ccccc1` yielded an inhibition of -3.1%. In the case of `CSc1ncnc2sc(-c3ccccc3)cc12`, the inhibition is reported as 0.75%. With `Cn1c(SCC(=O)Nc2ccc(C(F)(F)F)cc2)nnc1-c1ccc2nonc2c1` the inhibition was -0.1%. `Cc1ccc(-c2nn(CCC(=O)Nc3cccc(C(F)(F)F)c3)c(=O)c3ccccc23)cc1` showed an inhibition of 0.65%. In the case of `O=C(c1ccc(F)cc1)c1c[nH]c(C(=O)NCc2ccc(F)cc2)c1`, the inhibition is reported as -2.05%. Compound `CCN(CC)CCCN1C(=O)C2C3C=CC(C2C1=O)C1C2C(=O)N(CCCN(CC)CC)C(=O)C2C31` (stereo unspecified) has an inhibition of 0.8%. `N=C1/C(=C\c2cccn2-c2ccc3ccccc3c2)C(=O)N=C2SC=NN12` gave an inhibition of 4.5%. `O=c1c2c3c(sc2ncn1Cc1nn[nH]n1)CCCC3` gave an inhibition of -0.2%. For `O=C1NC(=S)N(c2ccc(Br)cc2)C(=O)/C1=C/c1ccsc1`, the inhibition was 24.2%. Work on `O=C1/C(=C\c2cccs2)SC(=S)N1CCCC(=O)N1CCCc2ccccc21` yielded an inhibition of 2.75%. Work on `COC(=O)C1=Cc2cc(Cl)ccc2OC1` yielded an inhibition of 0.15%. For `COc1cccc(C(=O)Nc2ccccc2Cl)c1`, the inhibition was -5.8%. With `O=C(Nc1ccccc1-c1nc2ccccc2[nH]1)c1ccccc1Br` the inhibition was -2.6%. `Cc1ccc(Nc2cc([Se]c3ccccc3)c(N)c3c2C(=O)c2ccccc2C3=O)cc1` was tested, and the inhibition was -3.2%.
